Source: PubChem BioAssay (NCI)
Compounds without any hit were thinned out: in the full panel of roughly 83,000, 20% have a hit.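 Interpretation: 100, growth as untreated; towards 0, rising growth inhibition; 0, no net growth; 0 to -100, cell death. Compounds scoring below 10 were considered active.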 Values without a mark were called inactive. Activity calls are given as the source filed them.

Tests used:
Assay in all cases: NCI-60 one-dose screen, 48 h (100 = growth as untreated, 0 = no growth, -100 = all killed)
Conditions in all cases: 10 µM unless noted
SR leukemia = test system: SR leukemia
RPMI-8226 leukemia = test system: RPMI-8226 leukemia
OVCAR-8 ovarian = test system: OVCAR-8 ovarian
OVCAR-5 ovarian = test system: OVCAR-5 ovarian
OVCAR-4 ovarian = test system: OVCAR-4 ovarian
SK-OV-3 ovarian = test system: SK-OV-3 ovarian
IGROV1 ovarian = test system: IGROV1 ovarian
OVCAR-3 ovarian = test system: OVCAR-3 ovarian
HS 578T breast = test system: HS 578T breast
NCI/ADR-RES ovarian = test system: NCI/ADR-RES ovarian
T-47D breast = test system: T-47D breast
BT-549 breast = test system: BT-549 breast
MDA-MB-435 melanoma = test system: MDA-MB-435 melanoma
SW-620 colon = test system: SW-620 colon
MCF7 breast = test system: MCF7 breast
HCT-116 colon = test system: HCT-116 colon
HCC-2998 colon = test system: HCC-2998 colon
KM12 colon = test system: KM12 colon

Row | SMILES | growth (SR leukemia) | growth (RPMI-8226 leukemia) | growth (OVCAR-8 ovarian) | growth (OVCAR-5 ovarian) [%] | growth (OVCAR-4 ovarian) | growth (SK-OV-3 ovarian) | growth (IGROV1 ovarian) [%] | growth (OVCAR-3 ovarian) [%] | growth (HS 578T breast) | growth (NCI/ADR-RES ovarian) [%] | growth (T-47D breast) | growth (BT-549 breast) [%] | growth (MDA-MB-435 melanoma) [%] | growth (SW-620 colon) | growth (MCF7 breast) | growth (HCT-116 colon) | growth (HCC-2998 colon) | growth (KM12 colon)
1 | NC(=NCCCOc1ccc(F)cc1)Nc1ccc(Cl)c(Cl)c1 | 52.1% | 39.1% | 88.6% | 81.5 | 59.9% | 99.8% | 45.9 | 73.3 | 65.7% | 69.9 | 29.2% | 91.2 | 79 | 60.4% | 18.1% | 45.6% | -45.7% (active) | 76.5%
2 | CC1OC(n2c3ccccc3c3c4c(c5c6ccccc6[nH]c5c32)C(=O)N(CCN[C@@H]2CCC[C@H]2N)C4=O)CC(O)C1O (some centres not stated) | -19.1% (active) | -5.48% (active) | 18% | 49.2 | 24.7% | 20.1% | 22.7 | 27.7 | 30% | 77.6 | 19.6% | 23.8 | 18.4 | 5.32% (active) | -34% (active) | 9.41% (active) | -9.5% (active) | 14.7%
3 | Nc1nc(-c2cc3c(cc2Cl)NC(=O)/C3=C/c2ccccc2)cs1 | 14.2% | 37.6% | 46.6% | 108 | 69.6% | 81.1% | 35.4 | 29.8 | 58.7% | 74.6 | 7.52% (active) | 55.7 | 24.4 | 40.4% | 7.09% (active) | 14.5% | 58% | 45.5%
4 | Cc1nc(-c2ccc(Cl)cc2)ccc1NC(=O)Nc1cccc(C(F)(F)F)c1 | 59.6% | 85.3% | 98.9% | 121 | 108% | 110% | 111 | 111 | 103% | 98.1 | 87.5% | 98.6 | 103 | 89.6% | 81% | 74.5% | 107% | 101%
5 | CN1CCN(CC(=O)N(C)c2ccc(N=C(c3ccccc3)c3c(O)[nH]c4ccc(C#N)cc34)cc2)CC1 | 0.738% (active) | 57.6% | 39.1% | 80.1 | 48% | -7.83% (active) | 31 | 52.2 | -2.32% (active) | 106 | 69.4% | 15.1 | 23.9 | 16.5% | 12.7% | 9.41% (active) | 39.8% | 9.43% (active)
6 | Cl[C@@H]1CCO[C@H](c2cc3ccccc3c3ccccc23)C1 | 93.8% | 83.3% | 98.9% | 91.5 | 94.8% | 97.2% | 97.9 | 108 | 103% | 103 | 99.5% | 87.4 | 101 | 95.4% | 97.5% | 90.3% | 94.8% | 100%
7 | CC(Cl)(CCl)CS(=O)(=O)c1ccc(Cl)cc1 (configuration not stated) | 96.2% | 99.8% | 97.4% | 113 | 111% | 102% | 115 | 110 | 97.3% | 110 | 113% | 105 | 108 | 103% | 99.8% | 103% | 104% | 108%
8 | C/C(=N/O)c1ccc(NC(=O)Cn2nc(-c3ccc(Cl)cc3)nc2N)cc1 | 81.2% | 93.4% | 81.6% | 108 | 119% | 72.6% | 89.7 | 104 | 88.5% | 99.6 | 87% | 116 | 109 | 104% | 84.9% | 107% | 103% | 98.4%
9 | CCN(CC)CCNc1ccc([N+](=O)[O-])c2sc3cc(Cl)ccc3c(=O)c12 | 9.3% (active) | 3.51% (active) | 3.32% (active) | 38.7 | -37.6% (active) | 86.3% | 15.1 | 71.5 | 80.2% | 33.9 | 103% | 89.9 | 72.8 | 40.2% | 24.6% | 11.8% | 47.3% | 66.6%
